PubChem BioAssay
“And” between values parts separate entries of the source, which are not always exact repeats. Identical values can stand only once. The source made the active and inactive calls. Unless noted, no stated cut-off is given here; in the data, active means inhibition above about 80%; inactive means the rest.

Tests used:
[1] = system: Aerobactin synthetase IucA (Klebsiella pneumoniae); assay: IucA aerobactin synthetase inhibitors, biochemical, Tocris library, absorbance (AID 1345561; call rule not given here;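 further: 100% = enzyme without compound and 0% = no enzyme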); details: purified IucA enzyme assay, absorbance (OD) read-out; stronger effect = lower value;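 tested at 8 µM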
[2] = sensitizers of A549 cells to miR-34 induction, primary screen, imaging, A549 dox-inducible miR-34, nuclei and caspase counts (AID 1347080;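 active means compounds whose cell count with miR-34 switched on is under 0.7 times the count with it off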); details: A549 miR-34 inducible, Hoechst nuclei count, 48 h
[3] = viability rescue of complex I mutant cybrids, primary screen, cell-based, galactose medium, ATP luminescence (AID 1645843;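 active means z-score of at least 1.8 in each of two replicates, scored against plate mean and spread of sample wells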;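 further: positive z means more ATP and so rescue of galactose-driven cybrid death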); details: complex I mutant cybrid cells, 72 h, stronger effect = higher value
[4] = hESC survival regulators, cell-based (AID 493140; call rule not given here;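 further: cells exposed to compounds for four days before counting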); details: human embryonic stem cell survival screen; stronger effect = higher value
[5] = circadian clock period modulators, cell-based, LOPAC library, luminescence reporter (AID 2774; call rule not given here;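 further: values are relative to mean of DMSO wells on each plate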); details: circadian reporter cells, at 7 µM, actives lie on both sides
[6] = LFS_MB_P medulloblastoma growth inhibition, cell-based, chromothripsis tumors, cisplatin or BGB combos (AID 1671449); details: LFS_MB_P medulloblastoma cells;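 further: cells exposed for 96 hours; 0% = vehicle DMSO and 100% = killing by high DMSO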
[7] = HDN33 neuroblastoma growth inhibition, cell-based, chromothripsis tumors, cisplatin or BGB combos (AID 1671450); details: HDN33 neuroblastoma cells, stronger effect = higher value;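 further: cells exposed to compound for four days; 0% = vehicle DMSO and 100% = cell killing by high DMSO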
[8] = ICB984 medulloblastoma cell growth inhibition, synergistic combos for chromothripsis tumors, cisplatin or BGB combos (AID 1671451; call rule not given here;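 further: cells exposed for 96 hours before readout; 0% = vehicle DMSO and 100% = killing by high DMSO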); details: ICB984 medulloblastoma cells, drug combinations, stronger effect = higher value
[9] = LFS_MB_1R medulloblastoma cell growth inhibition, synergistic combos for chromothripsis tumors, cisplatin or BGB combos (AID 1671452); details: LFS_MB_1R medulloblastoma cells, stronger effect = higher value;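 further: cells exposed for 96 hours before readout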
[10] = HTB85 osteosarcoma cell growth inhibition, synergistic combos for chromothripsis tumors, BGB or cisplatin IC20 combos (AID 1671453); details: HTB85 osteosarcoma cells, drug combinations, stronger effect = higher value;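 further: cells exposed for 96 hours before readout; 0% = vehicle DMSO and 100% = high DMSO killing control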
[11] = CRL2098 osteosarcoma cell growth inhibition, synergistic combos for chromothripsis tumors, BGB or cisplatin IC20 combos (AID 1671454); details: CRL2098 osteosarcoma cells, drug combinations, stronger effect = higher value;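 further: cells exposed for 96 h before readout; 0% = vehicle DMSO and 100% = killing by high DMSO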
[12] = HD-MB03 medulloblastoma cell growth inhibition, synergistic combos for chromothripsis tumors, BGB or cisplatin IC20 combos (AID 1671455; in the data active means inhibition above about 83%;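 further: 0% = vehicle DMSO and 100% = high DMSO as cytotoxic control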); details: HD-MB03 medulloblastoma cells, stronger effect = higher value
[13] = UWB1.289 ovarian carcinoma cell growth inhibition, synergistic combos for chromothripsis tumors, BGB or cisplatin combos (AID 1671456); details: UWB1.289 ovarian carcinoma cells, stronger effect = higher value;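 further: cells exposed to compound for four days; 0% = vehicle DMSO and 100% = killing by high DMSO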
[14] = LFS_MB_2R medulloblastoma cell growth inhibition, synergistic combos for chromothripsis tumors, cisplatin combos (AID 1671457); details: LFS_MB_2R medulloblastoma cells, stronger effect = higher value;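 further: cells exposed to compound for four days before readout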
[15] = MDA-MB-436 breast carcinoma cell growth inhibition, synergistic combos for chromothripsis tumors, BGB or cisplatin combos (AID 1671458; call rule not given here;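 further: cells exposed for 96 hours; 0% = vehicle DMSO and 100% = killing by high DMSO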); details: MDA-MB-436 breast carcinoma growth inhibition, drug combinations, stronger effect = higher value
[16] = UWB1.289_BRCA1 ovarian cancer growth, cell-based, BGB or cisplatin combinations (AID 1671459); details: UWB1.289 BRCA1 ovarian carcinoma, drug combinations, stronger effect = higher value
[17] = human astrocyte viability loss, single and combined drugs, cytotoxicity control for chromothriptic childhood tumor combination screen, cell-based, BGB or cisplatin IC20 combos (AID 1671460); details: Human astrocytes, drug combinations, stronger effect = higher value;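 further: cells exposed to compounds for 96 hours before viability readout; 0% = vehicle and 100% = killing control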
[18] = growth inhibition of BT084 medulloblastoma cells, cell-based, ICGC_MB145, cisplatin and BGB IC40 combos (AID 1671461); details: drug combinations, stronger effect = higher value;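 further: cells exposed to drugs for 96 hours; 0% = vehicle DMSO and 100% = high DMSO full killing control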
[19] = growth inhibition of RCMB18 medulloblastoma cells, cell-based, cisplatin and BGB IC40 combos (AID 1671462); details: stronger effect = higher value;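 further: cells exposed to compound for four days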
[20] = growth inhibition of CRL1545 osteosarcoma cells, cell-based, cisplatin and BGB IC20 combos (AID 1671464); details: stronger effect = higher value;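 further: cells exposed to compound for 96 hours before readout; 0% = vehicle DMSO and 100% = high DMSO killing control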
[21] = stronger effect = lower value, cell number ratio, induced over uninduced
[22] = measured here: relative caspase fold change +Dox/-Dox
[23] = measured here: total cells with miR-34 induction, stronger effect = lower value
[24] = measured here: total cells without miR-34 induction
[25] = measured here: combination with BGB IC40, at 0.05 µM
[26] = measured here: with BGB IC20 combination, at 0.5 µM
[27] = measured here: with cisplatin IC20 combination, at 0.5 µM
[28] = measured here: combination with cisplatin, at 0.5 µM
[29] = measured here: combination with cisplatin, at 5 µM

In the case of `O=C(O)c1cc(Oc2ccc([N+](=O)[O-])cc2)cc(Oc2ccc([N+](=O)[O-])cc2)c1`, the remaining activity [1] is reported as 113% (inactive), the fold change [2, 21] is reported as 0.979 (inactive) and the fold change [2, 22] is reported as 0.988. For the same compound, the cell count [2, 23] was 8410, the cell count [2, 24] was 8600 and the z-score [3] was 1.39 (inactive).
For `O=C(Nc1ccc([N+](=O)[O-])cc1O)Nc1ccccc1Br`, the remaining activity [1] was 105% (inactive), the fold change [2, 21] was 1.13 (inactive) and 1.09 (inactive) and the fold change [2, 22] was 1.05 and 1.85. The cell count [2, 23] was 5450 and 2460, the cell count [2, 24] was 4830 and 2250 and the z-score [3] was -0.58 (inactive).
For `NC(=NCCc1ccc(I)cc1)SCCCC1CNCN1` (stereo not drawn), the remaining activity [1] was 98% (inactive), the fold change [2, 21] was 1.01 (inactive) and the fold change [2, 22] was 0.754. The cell count [2, 23] was 6720, the cell count [2, 24] was 6680 and the z-score [3] was -0.645 (inactive).
For `COC(=O)/C=C/c1cc(O)ccc1O`, the survival [4] was 85.3 (inactive), the remaining activity [1] was 98.4% (inactive) and the fold change [2, 21] was 0.869 (inactive). The fold change [2, 22] was 0.871, the cell count [2, 23] was 8110 and the cell count [2, 24] was 9340. For the same compound, the z-score [3] was -1.21 (inactive).
For `O=C(OCCN1CCCCC1)c1c[nH]c2ccccc12`, the period change [5] was -0.005 h (inactive), the remaining activity [1] was 82.2% (inactive) and the fold change [2, 21] was 0.911 (inactive). For the same compound, the fold change [2, 22] was 0.811, the cell count [2, 23] was 9250 and the cell count [2, 24] was 10200. The z-score [3] was 0.69 (inactive).
In the case of `COc1cc(C=O)c([N+](=O)[O-])cc1OC`, the remaining activity [1] is reported as 102% (inactive), the fold change [2, 21] is reported as 0.928 (inactive) and the fold change [2, 22] is reported as 1.17. For the same compound, the cell count [2, 23] was 8790, the cell count [2, 24] was 9460 and the z-score [3] was -0.05 (inactive). For the same compound, the inhibition ([6]; at 0.5 µM, stronger effect = higher value) was -16.6% (inactive), the inhibition ([6]; measured here: combination with BGB IC20, at 0.005 µM) was 9.48% and the inhibition ([6]; measured here: combination with BGB IC40, at 0.005 µM) was -5.33%. The inhibition [6, 25] was 7.41%, the inhibition ([6]; measured here: combination with cisplatin, at 0.5 µM, stronger effect = higher value) was -18.5% and the inhibition ([6]; measured here: combination with cisplatin, at 5 µM, stronger effect = higher value) was 3.4%. For the same compound, the inhibition ([7]; BGB combo, at 5 µM) was -38.7%, the inhibition ([7]; at 0.5 µM) was -19.7% (inactive) and the inhibition ([7]; cisplatin combo, at 5 µM) was -6.74%. The inhibition [7, 26] was -8.97%, the inhibition [7, 27] was -29.9% and the inhibition ([7]; single agent, at 5 µM) was 0.626%. It also gave an inhibition ([8]; BGB IC20 combo, at 0.005 µM) of -9.07%, an inhibition ([8]; BGB IC40 combo, at 0.005 µM) of -48.2% and an inhibition ([8]; BGB IC40 combo, at 0.05 µM) of -39.8%. The inhibition ([8]; at 0.5 µM) was -35.2% (inactive), the inhibition ([8]; cisplatin combo, at 0.05 µM) was -45.3% and the inhibition ([8]; cisplatin combo, at 0.5 µM) was -48.6%. For the same compound, the inhibition ([8]; cisplatin combo, at 5 µM) was -19.2%, the inhibition ([8]; measured here: 5 uM single agent, at 5 µM) was -4.36% and the inhibition ([9]; at 0.5 µM) was -20.1% (inactive). It also gave an inhibition [9, 25] of -4.39%, an inhibition [9, 28] of -40% and an inhibition [9, 29] of -37.8%. The inhibition ([10]; at 0.5 µM) was -19.8% (inactive), the inhibition ([10]; measured here: with BGB IC20, at 0.5 µM) was -22.3% and the inhibition ([10]; measured here: with BGB IC20, at 5 µM) was -12.5%. The inhibition ([10]; measured here: with cisplatin IC20, at 0.5 µM) was -24.3%, the inhibition ([10]; measured here: with cisplatin IC20, at 5 µM) was -32.4% and the inhibition ([10]; single agent, at 5 µM) was -9.78%. The inhibition ([11]; at 0.5 µM) was -33.8% (inactive), the inhibition ([11]; measured here: combination with BGB at IC20, at 0.5 µM) was -36.3% and the inhibition ([11]; measured here: combination with cisplatin at IC20, at 0.5 µM) was -11%. For the same compound, the inhibition ([12]; at 0.5 µM) was -11.8% (inactive), the inhibition ([12]; measured here: combo with BGB at IC20, at 0.5 µM) was -17.8% and the inhibition ([12]; measured here: combo with cisplatin at IC20, at 0.5 µM) was -8.28%. For the same compound, the inhibition ([13]; at 0.5 µM) was -8.53% (inactive), the inhibition ([13]; measured here: inhibition with BGB combination, at 0.05 µM) was 3.53% and the inhibition ([13]; measured here: inhibition with cisplatin combination, at 0.05 µM) was -7.7%. The inhibition ([14]; at 0.5 µM) was -7.6% (inactive), the inhibition [14, 28] was -4.15% and the inhibition [14, 29] was 0.394%. The inhibition ([15]; at 0.5 µM) was -6.2% (inactive), the inhibition ([15]; measured here: BGB combination, at 0.5 µM) was -13% and the inhibition ([15]; measured here: BGB combination, at 5 µM) was -6.36%. The inhibition ([15]; measured here: cisplatin combination, at 0.5 µM) was 1.75%, the inhibition ([15]; measured here: cisplatin combination, at 5 µM) was 6.49% and the inhibition ([16]; BGB combination, concentration series, at 5 µM) was 0.582%. For the same compound, the inhibition ([16]; at 0.5 µM) was -4.66% (inactive), the inhibition ([16]; cisplatin combination, concentration series, at 5 µM) was -5.09% and the inhibition ([17]; at 0.5 µM) was -7.65% (inactive). The inhibition ([17]; measured here: combo with BGB IC20, at 0.5 µM) was -3.78%, the inhibition ([17]; measured here: combo with cisplatin IC20, at 0.5 µM) was -9.79% and the inhibition ([18]; at 0.5 µM) was 1.74% (inactive). The inhibition ([18]; cisplatin combination, at 0.5 µM) was 3.64%, the inhibition ([18]; cisplatin combination, at 5 µM) was -6.4% and the inhibition ([18]; measured here: BGB IC40 combination 0.05 uM, at 0.05 µM) was 80.8%. The inhibition ([18]; single agent, at 5 µM) was 1.94%, the inhibition ([19]; at 0.5 µM) was -0.87% (inactive) and the inhibition ([19]; cisplatin combo, at 5 µM) was -1.64%. The inhibition ([19]; measured here: BGB IC40 combination, at 0.05 µM) was 1.84%, the inhibition [19, 28] was 9.53% and the inhibition ([19]; single agent, at 5 µM) was -21.6%. The inhibition ([20]; at 0.5 µM) was -4.03% (inactive), the inhibition [20, 26] was -16.1% and the inhibition [20, 27] was 2%. For the same compound, the inhibition ([20]; single agent, at 0.05 µM) was -14.2% and the inhibition ([20]; single agent, at 5 µM) was -34.2%.
For `Cc1c(CC(C)(C)C(=O)O)n(Cc2ccc(Cl)cc2)c2ccc(F)cc12`, the period change [5] was -0.04 h (inactive), the remaining activity [1] was 112% (inactive) and the fold change [2, 21] was 0.952 (inactive). For the same compound, the fold change [2, 22] was 0.72, the cell count [2, 23] was 8220 and the cell count [2, 24] was 8630. The z-score [3] was 0.1 (inactive).
